# Screens as filed in PubChem BioAssay.
# GDH-TPI counter-1 = GDH-TPI coupling enzyme inhibitors, primary screen, artefact control for M. tuberculosis FBA inhibitor project, biochemical, absorbance, full deck; inhibition, % at 4.8 µM; 360,000 compounds, 1.2% hits; GDH-TPI coupled enzyme counterscreen, NADH absorbance; in the data active = inhibition above about 30%;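 also: 0% = DMSO wells and 100% = wells lacking the enzyme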
# BoNT-F LC inh = BoNT/F light chain protease inhibitors, primary screen, biochemical, flow cytometry, MLPCN library; Botulinum neurotoxin type F light chain protease (Clostridium botulinum); inhibition, % at 10 µM; Multiplex microsphere protease cleavage assay; AID 588497, 2011; 360,000 compounds, 0.22% hits; in the data active = inhibition above about 35%, passing the limit was not always enough; also: plate controls were buffer without enzyme for full effect and enzyme alone for no effect
# Bead autofluor = flagged as autofluorescent in microsphere protease counterscreen. compound autofluorescence counterscreen, microsphere flow cytometry; active compounds read high. fluorescence intensity (test concentration not listed). 360,000 compounds, 3.1% hits; in the data active = fluorescence intensity above about 16000
# Anthrax LF prot = Bacillus anthracis LF protease inhibitors, primary screen, biochemical, multiplex microsphere, MLPCN library. 360,000 compounds, 0.12% hits. multiplex microsphere protease cleavage assay. inhibition, % at 10 µM. Lethal factor (Bacillus anthracis), P15917; in the data active = inhibition above about 30%; also: plate controls were buffer without enzyme for full effect and enzyme alone for no effect
# BoNT-A LC inh2 = BoNT/A light chain protease inhibitors, primary screen, biochemical, flow cytometry, MLPCN library. Botulinum neurotoxin type A light chain protease (Clostridium botulinum A str. ATCC 3502). multiplex microsphere protease substrate cleavage. inhibition, % at 10 µM. 360,000 compounds, 0.17% hits; in the data active = inhibition above about 30%; also: plate controls were buffer without enzyme for full effect and enzyme alone for no effect
# FBA Mtb inh = Mtb FBA enzyme inhibitors, primary screen, biochemical, fluorescence, strain H37Rv. Fructose-bisphosphate aldolase (Mycobacterium tuberculosis (strain ATCC 25618 / H37Rv)), …. purified M. tuberculosis FBA, fluorescence read-out. inhibition, % at 1 µM. 360,000 compounds, 2.3% hits. AID 588726, 2011;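 also: 0% = vehicle and 100% = reference inhibitor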
# Mtb FBA confirm = M. tuberculosis aldolase blockers, biochemical, fluorescence, strain H37Rv, confirmation; AID 651616, 2012; 5,600 compounds, 78% hits; shares compounds with FBA Mtb inh; purified M. tuberculosis FBA, fluorescence read-out; inhibition, % at 1 µM;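 also: 0% = vehicle wells and 100% = reference inhibitor wells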
# GDH-TPI counter-2 = GDH-TPI coupling enzyme inhibitors, artefact control for M. tuberculosis FBA inhibitor project, biochemical, fluorescence, high throughput; shares compounds with FBA Mtb inh; GDH-TPI coupled enzyme counterscreen; inhibition, % at 1 µM; 5,600 compounds, 81% hits; AID 652141, 2013; in the data active = inhibition above about 10%
# Starred values were filed as active, the others as inactive; ? = inconclusive; · = no result given; + = active, no number. The list is not random: actives were taken first. Their share in the collection is about 6.7%. Rule as the data show it, unless noted: active = inhibition above about 27%; inactive = the rest.
SMILES,GDH-TPI counter-1,BoNT-F LC inh,Bead autofluor,Anthrax LF prot,BoNT-A LC inh2,FBA Mtb inh,Mtb FBA confirm,GDH-TPI counter-2
Cc1cc(NC(=O)CCCS(=O)(=O)c2nc(-c3cccs3)cc(C(F)(F)F)n2)no1,38.8*,19.7,4475,-1.0,0.7,52.3*,67.7*,52.3*
CCC1(c2ccccc2)NC(=O)N(CC(=O)Nc2ccc(S(N)(=O)=O)cc2)C1=O (stereo unspecified),0.0,8.9,3675,13.4,-1.6,-2.0,·,·
COc1cc2sc(-c3ccc(S(C)(=O)=O)cc3)c(C(=O)NCc3ccc(C)o3)c2cc1OC,20.2,0.7,3630,-0.4,-0.1,37.2*,99.5*,83.3*
CC(C)Cn1cc(C(=O)N2CCOCC2)c2c3ccccc3n(C)c2c1=O,5.4,-4.6,10545,-2.8,0.4,40.6*,42.5*,25.8*
CCn1c(SCC(N)=O)nc2cc(S(=O)(=O)N3CCOCC3)ccc21,-5.6,-1.4,3502,-0.5,0.2,-2.4,·,·
COc1cccc2[nH]c3c(Cl)ncnc3c12,11.1,-6.9,2645,-0.7,0.1,40.8*,162.7*,143.8*
Cc1ccccc1/C=N/N=C1/NC(=O)CCS1,31.7*,?,4267,9.2,-0.8,29.0*,127.9*,90.3*
O=C(Nc1nc2ccccc2[nH]1)C12CC3CC(CC(C3)C1)C2,-3.4,-19.7,2333,1.0,0.2,-0.2,·,·
CC(=O)Nc1ccc(-c2cc(C(=O)O)c3ccc(C)cc3n2)cc1,-0.4,?,4093,4.0,?,47.1*,5.4,-5.0
CCCc1cc(=O)oc2c(C)c(OCC(=O)NCCN3CCOCC3)ccc12,15.4,-35.8,12096,-2.9,-20.5,15.7,·,·
O=C(NCCc1cn2ccccc2n1)C1CCCCC1,3.9,0.1,4464,3.5,0.1,27.4*,109.2*,80.0*
COc1ccc(C2C(C(C)=O)=C(O)C(=O)N2c2cccnc2)cc1OC (stereo unspecified),10.1,5.2,8534,2.5,0.3,-3.2,·,·
COCCCNC(=O)c1c(N)n(/N=C/c2ccccn2)c2nc3ccccc3nc12,8.3,10.5,4797,-2.8,-0.1,-2.9,·,·
COC(=O)[C@H]1CCCN1C(=O)Nc1cccc(Oc2c(F)c(F)c(F)c(F)c2F)c1,1.8,12.6,4022,1.4,1.7,5.1,·,·
COc1ccc(C2Nc3ccccc3C(=O)N2Cc2ccco2)cc1COc1ccc(NC(C)=O)cc1 (stereo unspecified),12.2,14.3,3003,-2.6,0.1,40.6*,3.4,-4.2
O=C1NC[C@@H](CCCCN2CCN(CCc3ccccc3)C(=O)C2=O)N(CCc2ccc(O)cc2)C1=O,·,0.6,5301,9.7,0.5,·,·,·
O=C(COC(=O)c1cccc2ccccc12)NCC1CCCO1 (stereo unspecified),3.3,-4.5,3157,-8.6,0.5,36.4*,137.2*,119.5*
COc1ccccc1NC(=O)c1oc2ccccc2c1NC(=O)c1cc(OC)c(OC)c(OC)c1,4.6,-3.2,11217,-0.9,-0.1,-2.2,·,·
CC(=O)N1CCN2C(=O)C1CCCC(=O)c1cc(C3CCCCC3)ccc12 (stereo unspecified),6.2,-4.7,3685,0.0,0.6,1.4,·,·
COc1ccccc1NC(=O)N1CCC(c2nc3cc(C)c(C)cc3[nH]2)CC1,4.9,-1.2,9255,0.4,0.6,1.1,·,·
Cc1ccc(C(=O)Oc2ccc3ccc(=O)oc3c2)cc1,13.0,7.4,3722,-3.8,0.4,22.1,·,·
NC(=O)C1CCN(C(=O)COc2ccc3c4c(c(=O)oc3c2)CCCC4)CC1,23.5,1.3,6302,2.3,-1.0,78.7*,166.3*,135.6*
CCOC(=O)CCSc1nc(C)c2cc(OC)ccc2n1,0.4,-6.5,4562,-8.3,0.3,36.2*,139.7*,116.4*
Cn1c(=O)c2nc(Cl)c(-c3ccccc3)nc2n(C)c1=O,8.1,28.0,2656,-2.0,2.8,33.3*,151.6*,105.2*
Cc1cc(OCC(=O)N[C@@H](Cc2ccccc2)C(=O)O)c2c3c(c(=O)oc2c1)CCCC3,-5.9,-3.4,5429,-1.1,0.4,50.6*,160.9*,117.0*
